Measured values taken from PubChem BioAssay (Tox21).
Records with an inconclusive call do not appear. A call without a number means that no potency is given here. Unmarked numbers belong to inactive results. The source made the active and inactive calls. Calls come from the whole dose curve.
Potency is the fitted concentration of half-maximal effect.

These compounds were tested against Acetylcholinesterase (Homo sapiens) (UniProt P22303) (assay: Acetylcholinesterase (AChE) small molecule antagonists: fluorescence cell-based qHTS assay (AID 1347398; note: nearly all actives have a fitted effect of over 50% in size)). Details: SH-SY5Y cells; Potency: AChE activity; outcome: AChE activity; series mostly up to 115 µM.
Acetylcholinesterase (Homo sapiens), sequence (P22303 whole entry, looked up): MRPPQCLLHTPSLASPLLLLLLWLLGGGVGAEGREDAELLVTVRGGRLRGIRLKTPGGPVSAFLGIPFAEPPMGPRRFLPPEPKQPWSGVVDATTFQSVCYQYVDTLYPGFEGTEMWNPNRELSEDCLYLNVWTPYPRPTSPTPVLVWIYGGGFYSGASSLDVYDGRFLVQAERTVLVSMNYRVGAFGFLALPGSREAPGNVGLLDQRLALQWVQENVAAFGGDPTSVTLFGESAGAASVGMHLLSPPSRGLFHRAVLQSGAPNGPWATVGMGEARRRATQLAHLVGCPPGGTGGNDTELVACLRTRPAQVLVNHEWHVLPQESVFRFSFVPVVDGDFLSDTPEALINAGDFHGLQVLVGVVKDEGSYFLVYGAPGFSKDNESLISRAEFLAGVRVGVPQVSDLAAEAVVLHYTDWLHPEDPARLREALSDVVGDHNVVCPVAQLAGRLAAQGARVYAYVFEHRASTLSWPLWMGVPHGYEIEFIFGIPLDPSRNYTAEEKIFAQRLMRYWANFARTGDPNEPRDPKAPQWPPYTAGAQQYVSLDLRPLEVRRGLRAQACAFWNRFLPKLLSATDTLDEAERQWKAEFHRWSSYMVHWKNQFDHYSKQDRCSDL
Source text: National Center for Advancing Translational Sciences [NCATS]
Division of Preclinical Innovation [DPI]
U.S. Environmental Protection Agency [EPA]
National Institutes of Environmental Health Sciences [NIEHS]
National Toxicology Program [NTP]
U.S. Food and Drug Administration [FDA]
Acetylcholinesterase (AChE) is the primary cholinesterase in the body that hydrolyzes a key neurotransmitter, acetylcholine. Inhibition of AChE activity can lead to neurotoxicity. Known inhibitors of AChE include organophosphorous pesticides (OP), chemical warfare agents, drugs, and various phytochemicals.
A homogenous cell-based assay using Amplitetrade mark Fluorimetric Acetylcholinesterase Assay Kit *Green Fluorescence* (AAT Bioquest, Sunnyvale, CA) was used to evaluate the chemicals in the Tox21 10K library that inhibit AChE activity. The assay uses Thiolite Green to quantify the thiocholine produced from the hydrolysis of acetylthiocholine by AChE from the SH-SY5Y cells. AChE can hydrolyze acetylthiocholine to create thiocholine. Thiolite Green is fluorescent when reacting with thiocholine. It has spectral properties similar to those of fluorescein. The fluorescence intensity of Thiolite Green is used to measure AChE activity. Its signal can be easily read by a fluorescence microplate reader at Ex/Em = 490/520 nm.
Tox21 Assay Protocol Summary:
For cell-based AChE assay, 2,000 SH-SY5Y cells in 4 uL/well were dispensed into black, clear-bottom 1536-well plates using a Multidrop Combi (Thermo Scientific) dispenser. The assay plates were incubated overnight at 37 C to allow cells to attach to the wells, followed by the transfer of 23 nL compound or DMSO (vehicle control) by a Pintool station (Wako Automation, CA). The plates were incubated for 30 min at 37 C and 5% CO2, followed by the addition of 4 uL of detection cocktail solution (ThioliteGreen, acetylthiocholine) into each well using Flying Reagent Dispenser (Beckman Coulter, CA) and then following 40 min incubation at room temperature. Fluorescent intensity (Ex/Em = 490/520 nm) was measured using an Envision plate reader (PerkinElmer, MA).
In the case of `O=C(O)c1c(Cl)cccc1Cl`, the Potency is reported as “inactive”.
`OCCCO` was tested, and the Potency was “inactive”.
`CC(C)CCOC(=O)CC(C)C` was tested, and the Potency was “inactive”.
`O=C1OC(=O)c2ccccc21` was tested, and the Potency was “inactive”.
For `CCO[Si](C)(OCC)OCC`, the Potency was “inactive”.
In the case of `CCCC(=O)O[C@]1(C(=O)COC(=O)CC)CC[C@H]2[C@@H]3CCC4=CC(=O)CC[C@]4(C)[C@H]3[C@@H](O)C[C@@]21C`, the activity change, negative = inhibition is reported as 1.87% [at 23.8 µM].
`COc1cc(-c2ccc(N=C=O)c(OC)c2)ccc1N=C=O` was tested, and the Potency was “inactive”.
`Nc1nc(N)c(-c2ccccc2)s1` was tested, and the Potency was “inactive”.
With `N=C(N)N1CCc2ccccc2C1` the activity change, negative = inhibition was -0.69% [at 10.5 µM].
In the case of `CC1CNCC(C)O1` (stereo not given), the Potency is reported as “inactive”.
In the case of `S=c1[nH]c2ccccc2s1`, the Potency is reported as “inactive”.
With `CC(C)(C)c1ccc(-c2ccc(C(C)(C)C)cc2)cc1` the Potency was “inactive”.
For `CC(C)[C@H]1CC[C@H](C)C[C@@H]1O`, the Potency was “inactive”.
`CCc1c(Br)c(Br)c(Br)c(Br)c1Br` was tested, and the Potency was “inactive”.
With `CC(C)=C1CC[C@@H](C)CC1=O` the Potency was “inactive”.
`NC(=O)Nc1ccccc1` was tested, and the Potency was “inactive”.
Compound `CCCCN1C=CN(C)C1` has an activity change, negative = inhibition of -2.29% [at 23.8 µM].
In the case of `CCO[Si](C)(C)OCC`, the Potency is reported as “inactive”.
For `CC(C)c1ccc2c(c1)CC[C@H]1[C@](C)(CN)CCC[C@]21C`, the Potency was “inactive”.
`CCOCN(C(=O)CS(=O)(=O)O)c1c(C)cccc1CC` was tested, and the Potency was “inactive”.
In the case of `CC(C)(C)c1cc(CO)cc(C(C)(C)C)c1O`, the Potency is reported as “inactive”.
`O=C(Cn1ccnc1[N+](=O)[O-])NCCO` was tested, and the Potency was “inactive”.
For `ON=C1CCCC1`, the Potency was “inactive”.
For `C1COC1`, the Potency was “inactive”.
`O=P(O)(O)Oc1ccccc1` was tested, and the Potency was “inactive”.
In the case of `CCc1nccnc1C`, the Potency is reported as “inactive”.
For `CC(N=C(NC#N)Nc1ccncc1)C(C)(C)C` (stereo not given), the Potency was “inactive”.
For `CCCCCc1ccc(O)cc1`, the Potency was “inactive”.
For `CCCCOCCOC(=O)COc1nc(Cl)c(Cl)cc1Cl`, the Potency was “inactive”.
In the case of `Cc1ccc2ccc3cccc4ccc1c2c34`, the Potency is reported as “inactive”.
In the case of `Nc1ccc(S(=O)(=O)Nc2ccccc2)cc1`, the Potency is reported as “inactive”.
For `CN(C)CCOCCO`, the Potency was “inactive”.
`C=C(C)[C@@H]1CC[C@@H](C)C[C@@H]1O` was tested, and the Potency was “inactive”.
`CC[N+](CC)(CC)Cc1ccccc1` was tested, and the Potency was “inactive”.
With `CC(C)(C)NCC(O)COc1ccc(NC(=O)NC2CCCCC2)cc1` (stereo not given) the Potency was “inactive”.
`C=CC(C)C#N` (stereo not given) was tested, and the Potency was “inactive”.
`COC(=O)Nc1nc2ccc(C(=O)c3ccccc3)cc2[nH]1` was tested, and the Potency was “inactive”.
In the case of `C/C=C/C(=O)CC`, the activity change, negative = inhibition is reported as -7.93% [at 23.8 µM].
`CNc1ccc(O)cc1` was tested, and the Potency was 31.7 µM (active).
For `Cc1c(C)c2c(c(C)c1OC(=O)CCC(=O)O)CC[C@@](C)(CCC[C@H](C)CCC[C@H](C)CCCC(C)C)O2`, the Potency was “inactive”.
